Reference: ChEMBL document CHEMBL3433997, “St. Jude Leishmania screening dataset” (2016)
“And” between values parts separate entries of the source, which are not always exact repeats. Equal values may be shown once.

Key:
Type in all cases: functional
[1] = biological target: Solute carrier family 2, facilitated glucose transporter member 1 (Homo sapiens) (UniProt P11166); experiment: ST_JUDE_LEISH: Cytotoxicity at 2uM final concentration against transgenic Leishmania Mexicana promastigotes LmGLUT1 that are glucose transport deficient and complemented with the human glucose transporter GLUT1. Activity is measured by DNA content using SYBR green in vitro
[2] = biological target: Hexose transporter 1 (Plasmodium falciparum) (UniProt O97467); experiment: ST_JUDE_LEISH: Cytotoxicity at 2uM final concentration against transgenic Leishmania Mexicana promastigotes LmPfHT that are glucose transport deficient and complemented with the Plasmodium falciparum hexose transporter. Activity is measured by DNA content using SYBR green in vitro
[3] = biological target: Glucose transporter (Leishmania mexicana) (UniProt O61059); experiment: ST_JUDE_LEISH: Cytotoxicity at 2uM final concentration against transgenic Leishmania Mexicana promastigotes LmGT2 that are glucose transport deficient and complemented with the L. Mexicana glucose transporter 2. Activity is measured by DNA content using SYBR green in vitro

Sequence of Solute carrier family 2, facilitated glucose transporter member 1 (Homo sapiens) (P11166 whole entry): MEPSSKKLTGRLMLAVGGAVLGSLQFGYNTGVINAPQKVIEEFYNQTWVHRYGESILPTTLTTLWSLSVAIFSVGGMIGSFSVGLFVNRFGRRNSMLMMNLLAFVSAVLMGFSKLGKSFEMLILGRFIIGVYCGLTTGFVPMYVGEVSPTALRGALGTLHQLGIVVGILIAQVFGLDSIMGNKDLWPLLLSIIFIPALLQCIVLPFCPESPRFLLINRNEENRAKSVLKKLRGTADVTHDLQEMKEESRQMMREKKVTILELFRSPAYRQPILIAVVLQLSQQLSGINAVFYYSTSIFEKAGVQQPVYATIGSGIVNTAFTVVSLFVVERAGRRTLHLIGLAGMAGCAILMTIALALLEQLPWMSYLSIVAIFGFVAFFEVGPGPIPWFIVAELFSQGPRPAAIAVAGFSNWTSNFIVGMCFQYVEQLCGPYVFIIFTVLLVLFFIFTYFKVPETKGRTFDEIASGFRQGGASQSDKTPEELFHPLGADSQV

## Cc1cc(=O)c(-c2ccc(Oc3ccc(Cl)cc3Cl)cc2)c(C)[nH]1
[1]
  inhibition: 2.15%
[2]
  inhibition: 3.32%
[3]
  inhibition: 1.9%

## N#Cc1cccc(Nc2ncc3c(-c4cccc(NC(=O)Cc5cccc(Cl)c5)c4)c[nH]c3n2)c1
[1]
  inhibition: 3.15%
[2]
  inhibition: 2.53%
[3]
  inhibition: 0.18%

## Cc1ccc(O)c(CN2CCCC(COC(c3ccc(F)cc3)c3ccc(F)cc3)C2)c1 (centres undefined)
[1]
  inhibition: 2.33%
[2]
  inhibition: -0.35%
[3]
  inhibition: -4.12%

## CC(C)OC(=O)c1ccc(NC(=O)N[C@@H](Cc2ccc(O)cc2)C(=O)NC2CCC(CCN3C4CCC3c3ccccc34)CC2)cc1 (some centres undefined)
[1]
  inhibition: 3.08%
[2]
  inhibition: 2.7%
[3]
  inhibition: 2.46%

## CCCN(CC1CC1)c1nc(C)nc2c(-c3ccccc3)cc(C)cc12
[1]
  inhibition: 12.7%
[2]
  inhibition: 16.2%
[3]
  inhibition: 10.1%

## C=CCC1OC(=O)c2cc(OC)cc(OC)c21 (centres undefined)
[1]
  inhibition: 89.1%
[2]
  inhibition: 84.4%
[3]
  inhibition: 86.9%

## O=C(/C=C/c1ccc(Cl)c(Cl)c1)NCCCCCN1CCC(CCNC(=O)/C=C/c2ccc(Cl)c(Cl)c2)CC1
[1]
  inhibition: 1.63%
[2]
  inhibition: -0.93%
[3]
  inhibition: 0.87%

## COc1ccc(-c2cccc(NC(=O)c3ccc(F)cc3)c2)cc1CNC(C)C
[1]
  inhibition: 1.85%
[2]
  inhibition: 3.31%
[3]
  inhibition: 3.19%

## CCCCCC(C)C(C)c1cc(O)c2c(c1)OC(C)(C)CC2=Cc1ccncc1 (centres undefined)
[1]
  inhibition: 12.6%
[2]
  inhibition: 11.5%
[3]
  inhibition: 10.7%

## COCCNC(=O)c1ccc(OC2CCN(CC(C)=Cc3ccccc3)CC2)c(Cl)c1
[1]
  inhibition: 2.65%
[2]
  inhibition: 3.32%
[3]
  inhibition: 1.03%

## CC(C)(C)Nc1cc(C(=O)N[C@@H](Cc2ccccc2)[C@H](O)CNC2CCOCC2)cc(N2CCCCS2(=O)=O)c1
[1]
  inhibition: 0.29%
[2]
  inhibition: 0.07%
[3]
  inhibition: -0.61%

## CN1CCCc2ccc(NC(=O)Nc3ccc(Cl)c(Cl)c3)cc2C1
[1]
  inhibition: -0.95%
[2]
  inhibition: -0.84%
[3]
  inhibition: -1.33%

## O=C(Nc1ccc(-c2cccc(-c3nc4cc(C(F)(F)F)ccc4[nH]3)c2)cc1)c1cccnc1
[1]
  inhibition: 0.28%
[2]
  inhibition: 0.06%
[3]
  inhibition: -1.11%

## CN1CCN(CCCN(Cc2cccc(-c3ccc(CNC4CCCC4)cc3)c2)C(=O)CCC2CCCC2)CC1
[1]
  inhibition: 17.4%
[2]
  inhibition: 8.03%
[3]
  inhibition: 3.62%

## O=C1CCCN1CCCNCc1cccc(-c2ccc(-c3nc4cc(C(F)(F)F)ccc4[nH]3)cc2)c1
[1]
  inhibition: 13.5%
[2]
  inhibition: 13%
[3]
  inhibition: 13%

## Cc1ccc(C(C)C)cc1CON1C(=N)N=C(N)NC1(C)C
[1]
  inhibition: 11.2%
[2]
  inhibition: 10.7%
[3]
  inhibition: 10.9%

## N#Cc1ccc(OCCN(Cc2ccccc2C(F)(F)F)c2ccc(C#N)c(C(F)(F)F)c2)cc1
[1]
  inhibition: 10.1%
[2]
  inhibition: 9.42%
[3]
  inhibition: 8.53%

## COc1cc(Nc2ccnc3ccc(C(C)(C)C)cc23)cc(OC)c1OC
[1]
  inhibition: 0.32%
[2]
  inhibition: 0.17%
[3]
  inhibition: 1.66%

## CN1CCc2cc(NC(=O)c3cc4ccccc4s3)cc(-c3ccccc3)c2CC1
[1]
  inhibition: 97.2%
[2]
  inhibition: 101%
[3]
  inhibition: 95.9%

## CCCCCCn1c(Sc2ccc(C#N)c([N+](=O)[O-])c2)nnc1-c1cccc(Cl)c1
[1]
  inhibition: 3.22%
[2]
  inhibition: 9.17%
[3]
  inhibition: 0.88%

## O=C(c1cccc(-c2noc(C(F)(F)F)n2)c1)N1CCN(c2ccncc2)CC1
[1]
  inhibition: 11.1%
[2]
  inhibition: 10.9%
[3]
  inhibition: 10.8%

## CCCCCn1c(Sc2ccc(C#N)c([N+](=O)[O-])c2)nnc1-c1cccc(Cl)c1
[1]
  inhibition: 5.58%
[2]
  inhibition: 6.17%
[3]
  inhibition: -0.77%

## CCc1cn2c3c(cc(C(=O)N[C@@H](Cc4ccccc4)[C@H](O)CNC(C)C)cc13)N(C)S(=O)(=O)C2
[1]
  inhibition: -2.02%
[2]
  inhibition: -1.87%
[3]
  inhibition: 0.06%

## O=C(NCc1ccc(Cl)c(Cl)c1)c1ccc(-c2nc3ccc(Cl)cc3[nH]2)cc1
[1]
  inhibition: 4.45%
[2]
  inhibition: 9.23%
[3]
  inhibition: 3.4%

## CCOc1cc(NCCSCc2nc[nH]c2C)nc2ccccc12
[1]
  inhibition: -1.28%
[2]
  inhibition: -0.61%
[3]
  inhibition: -3.84%

## Cc1cc(-c2ccc3c(c2)CCN(CCC2CCC(NC(=O)/C=C/c4cccc(F)c4)CC2)CC3)on1 (centres undefined)
[1]
  inhibition: 2.32%
[2]
  inhibition: 0.47%
[3]
  inhibition: 3.42%

## CN1CCN(c2ccnc3ccc(NC(=O)Nc4ccc(Br)cc4)cc23)CC1
[1]
  inhibition: -0.59%
[2]
  inhibition: 0.3%
[3]
  inhibition: 0.32%

## CC(C)(C)c1cc(NC(=O)c2ccc(Cl)c([N+](=O)[O-])c2)cc(C(C)(C)C)c1
[1]
  inhibition: 6.54%
[2]
  inhibition: 6.88%
[3]
  inhibition: 6.21%

## O=C1Nc2cccc3c2C1(CCCCN1CCC(c2cc4ccncc4[nH]2)CC1)CCC3 (centres undefined)
[1]
  inhibition: -0.19% and 8.55%
[2]
  inhibition: 0.01% and 8.94%
[3]
  inhibition: -0.84% and 8.48%

## CCCCCN1CCCCC(NS(=O)(=O)c2ccc(C(=O)Nc3ccc(C(F)(F)F)cc3)cc2)C1 (centres undefined)
[1]
  inhibition: 0.12%
[2]
  inhibition: 2.98%
[3]
  inhibition: -1.53%

## COc1ccc2nc(Nc3nc(-c4ccccn4)cs3)sc2c1
[1]
  inhibition: 11.7%
[2]
  inhibition: 16%
[3]
  inhibition: 5.62%

## O=C(Nc1cc(C(F)(F)F)ccc1Cl)c1ccc(Cn2cc(Br)cn2)cc1
[1]
  inhibition: 1.23%
[2]
  inhibition: 0.15%
[3]
  inhibition: -9.62%

## CO/C(=C\C=C\c1cc2cc(Cl)c(Cl)cc2[nH]1)C(=O)NC1CC2CCC(C1)N2C (centres undefined)
[1]
  inhibition: 0.15%
[2]
  inhibition: 1.93%
[3]
  inhibition: -1.99%
